Measured values published in PubChem BioAssay (Tox21).
Inconclusive results are not listed. More than one record can exist for a structure, and the calls need not agree. Active and inactive are the calls of the source. Unless noted, calls come from the whole dose curve; as a rule, active = well fitted curve in the direction sought with a large enough effect in the repeat runs; inconclusive = weak or mixed curves; inactive = no such curve, though single readings can be large; an effect the other way counts as inactive or inconclusive.

Columns and labels:
[1] = qHTS assay to identify small molecule agonists of the peroxisome proliferator-activated receptor delta (PPARd) signaling pathway - cell viability counter screen (AID 743211); note: nearly all actives have a fitted effect of over 55% in size; note: potency is the fitted concentration of half-maximal effect
How it was run: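 Read-out: CellTiter-Glo luminescence, 30 min RT, measured in the same wells as the beta-lactamase reporter. Cells: GeneBLAzer PPAR delta UAS-bla HEK293H, 3000 cells/well, compound exposure 17 h at 37C.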

[2] = qHTS assay to identify small molecule antagonists of the peroxisome proliferator-activated receptor delta (PPARd) signaling pathway - cell viability counter screen (AID 743213); note: nearly all actives have a fitted effect of over 50% in size; note: potency is the fitted concentration of half-maximal effect
How it was run: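 Agonist-stimulated (L165041, 300 nM final) HEK293H PPARd UAS-bla cells are exposed to compounds for 17 h at 37 C, and ATP-based luminescence (CellTiter-Glo) from the same wells reports cytotoxicity.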

[3] = biological target: Bile acid receptor (Homo sapiens) (UniProt Q96RI1); assay: qHTS assay to identify small molecule antagonists of the farnesoid-X-receptor (FXR) signaling pathway (AID 743217; active = well fitted inhibition curve with a large enough effect in the signal ratio in the repeat runs, not every such curve was filed as active; the % refers to the signal ratio)
Chain of Bile acid receptor (Homo sapiens) (Q96RI1 whole entry, looked up): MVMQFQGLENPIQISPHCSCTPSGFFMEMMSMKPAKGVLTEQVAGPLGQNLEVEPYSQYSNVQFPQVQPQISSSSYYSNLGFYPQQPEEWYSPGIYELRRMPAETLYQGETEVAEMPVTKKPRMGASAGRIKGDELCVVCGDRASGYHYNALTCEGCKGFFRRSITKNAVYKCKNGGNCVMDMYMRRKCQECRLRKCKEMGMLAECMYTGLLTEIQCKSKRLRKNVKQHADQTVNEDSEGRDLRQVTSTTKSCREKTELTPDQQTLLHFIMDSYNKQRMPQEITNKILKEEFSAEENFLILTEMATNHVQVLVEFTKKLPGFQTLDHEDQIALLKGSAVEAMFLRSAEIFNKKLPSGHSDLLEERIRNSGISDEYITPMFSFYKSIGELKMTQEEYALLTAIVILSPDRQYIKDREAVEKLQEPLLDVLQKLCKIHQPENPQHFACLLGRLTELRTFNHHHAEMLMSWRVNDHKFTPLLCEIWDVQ
How it was run: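 FXR-UAS-bla HEK 293T cells (beta-lactamase reporter) given compound plus chenodeoxycholic acid (50 uM final), 16 h at 37C. LiveBLAzer B/G FRET substrate added for 2 h at room temperature; fluorescence read.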

[4] = qHTS assay to identify small molecule agonists of the farnesoid-X-receptor (FXR) signaling pathway - cell viability counter screen (AID 743218); note: nearly all actives have a fitted effect of over 45% in size
How it was run: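 FXR-UAS-bla HEK 293T cells exposed to compounds for 16 h at 37C. Cytotoxicity read in the same wells by CellTiter-Glo luminescence after 30 min at room temperature, following the beta-lactamase FRET read.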

[5] = biological target: Bile acid receptor (Homo sapiens) (UniProt Q96RI1); assay: qHTS assay to identify small molecule agonists of the farnesoid-X-receptor (FXR) signaling pathway (AID 743220; active = well fitted activation curve with a large enough effect in the signal ratio in the repeat runs, not every such curve was filed as active; the % refers to the signal ratio)
How it was run: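 Beta-lactamase reporter under UAS control in GeneBLAzer FXR HEK 293T cells (5000/well) measured with LiveBLAzer FRET substrate after 2 h at room temperature. Compound exposure lasted 16 h at 37C.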

[6] = biological target: Vitamin D3 receptor (Homo sapiens) (UniProt P11473); assay: qHTS assay to identify small molecule agonists of the vitamin D receptor (VDR) signaling pathway (AID 743222; calls by dose curve)
Chain of Vitamin D3 receptor (Homo sapiens) (P11473 whole entry, looked up): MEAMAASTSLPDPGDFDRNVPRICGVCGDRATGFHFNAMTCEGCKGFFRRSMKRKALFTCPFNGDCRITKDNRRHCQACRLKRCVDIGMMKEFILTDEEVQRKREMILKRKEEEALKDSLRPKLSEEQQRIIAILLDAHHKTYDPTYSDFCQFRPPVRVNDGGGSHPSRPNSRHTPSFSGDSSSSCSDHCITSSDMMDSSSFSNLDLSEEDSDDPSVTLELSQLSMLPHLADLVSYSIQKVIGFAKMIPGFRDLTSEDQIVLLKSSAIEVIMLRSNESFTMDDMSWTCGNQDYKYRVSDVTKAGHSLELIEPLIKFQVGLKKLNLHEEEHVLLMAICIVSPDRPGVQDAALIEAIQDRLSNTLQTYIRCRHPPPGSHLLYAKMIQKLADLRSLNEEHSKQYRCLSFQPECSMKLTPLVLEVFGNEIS
How it was run: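 VDR-bla cells plated 4 h at 37 C, then exposed to compounds for 16 h at 37 C. Beta-lactamase reporter activity measured by fluorescence after 2 h room-temperature loading with LiveBLAzer B/G FRET substrate.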

[7] = biological target: Vitamin D3 receptor (Homo sapiens) (UniProt P11473); assay: qHTS assay to identify small molecule antagonists of the vitamin D receptor (VDR) signaling pathway (AID 743223; active = well fitted inhibition curve with a large enough effect in the signal ratio in the repeat runs, not every such curve was filed as active; the % refers to the signal ratio)
How it was run: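 Beta-lactamase reporter read-out: FRET substrate fluorescence after 2 h at room temperature, following 16 h exposure of VDR-bla cells to test compound plus 3 nM (final) 1alpha,25-dihydroxyvitamin D3 agonist at 37C.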

[8] = biological target: Peroxisome proliferator-activated receptor delta (Homo sapiens) (UniProt Q03181); assay: qHTS assay to identify small molecule antagonists of the peroxisome proliferator-activated receptor delta (PPARd) signaling pathway (AID 743215; active = well fitted inhibition curve with a large enough effect in the signal ratio in the repeat runs, not every such curve was filed as active; the % refers to the signal ratio; note: series mostly up to about 62 µM)
Chain of Peroxisome proliferator-activated receptor delta (Homo sapiens) (Q03181 whole entry, looked up): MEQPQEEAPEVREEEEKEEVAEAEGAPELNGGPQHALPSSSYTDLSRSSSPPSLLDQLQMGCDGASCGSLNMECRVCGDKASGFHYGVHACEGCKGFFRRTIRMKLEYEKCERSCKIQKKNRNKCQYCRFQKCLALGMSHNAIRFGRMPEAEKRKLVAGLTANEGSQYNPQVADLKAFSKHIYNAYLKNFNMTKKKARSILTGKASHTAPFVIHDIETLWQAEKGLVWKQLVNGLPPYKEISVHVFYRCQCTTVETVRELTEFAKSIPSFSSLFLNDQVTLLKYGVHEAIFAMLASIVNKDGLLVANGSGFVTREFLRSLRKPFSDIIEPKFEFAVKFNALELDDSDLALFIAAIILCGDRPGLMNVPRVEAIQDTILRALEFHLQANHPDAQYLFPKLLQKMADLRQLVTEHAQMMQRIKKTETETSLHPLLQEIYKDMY
How it was run: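 PPARd-bla HEK293H cells (UAS-bla reporter) preincubated 5 h, then given compound plus 300 nM final L165041 agonist for 17 h at 37 C. Beta-lactamase activity read by LiveBLAzer B/G FRET substrate fluorescence after 2 h at room temperature.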

[9] = qHTS assay to identify small molecule antagonists of the farnesoid-X-receptor (FXR) signaling pathway - cell viability counter screen (AID 743221; active = well fitted cell-killing curve with a large enough effect in the repeat runs, not every such curve was filed as active; note: nearly all actives have a fitted effect of over 50% in size)
How it was run: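 HEK 293T FXR-bla cells, 5 h pre-incubation; compound + CDCA 50 uM final, 16 h, 37 C; beta-lactamase FRET read first, then CellTiter-Glo luminescence, 30 min RT.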

Measured: Potency

COc1c(Cl)c(Cl)c(Cl)c(Cl)c1Cl
inactive: [1] | [2] | [3] | [4] | [5]

C#C[C@]1(O)CC[C@H]2[C@@H]3CCC4=Cc5oncc5C[C@]4(C)[C@H]3CC[C@@]21C
inactive: [2]

CC(C)OC(=O)C(C)(C)Oc1ccc(C(=O)c2ccc(Cl)cc2)cc1
49 µM (active) and inactive: [2]
active: [1] 54.9 µM
not listed: [8] | [9]
inactive: all other assays above

CCCCOCCOCCO
inactive: [1] | [2] | [4] | [6] | [7]

CCCC(=O)O
not listed: [3] | [5] | [9]
inactive: all other assays above

S=C(NC1CCCCC1)NC1CCCCC1
inactive: [4] | [9] | [6] | [7]

CCCCC(CC)COCC1CO1 (stereo unspecified)
not listed: [3] | [5] | [8]
inactive: all other assays above

CC(=O)CC/C=C(\C)CCC=C(C)C
not listed: [3] | [5] | [8]
inactive: all other assays above

CC(C)CC(C)(O)C#CC(C)(O)CC(C)C (stereo unspecified)
inactive: [1] | [2] | [4] | [6] | [7]

COC(=O)Nc1nc2ccc(S(=O)c3ccccc3)cc2[nH]1 (stereo unspecified)
inactive: [2] | [4] | [6]

CC(C)=CCC/C(C)=C\CO
not listed: [8]
inactive: all other assays above
